Screening data (PubChem BioAssay)
Most compounds without a hit are left out; they make up all but 1.9% or so of the library.
Jurkat viability = cytotoxicity toward Jurkat T cells, primary screen, cytotoxicity control, cell-based, Jurkat E6.1, 60K MLSMR library. inhibition, % at 4 µM. Jurkat E6.1 viability, ATP luminescence, 48 h. 56,000 tested, 1.2% active;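 active = inhibition above the mean inhibition of all tested compounds plus 3 SD, cut at about 28% in these data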
SKBR3 24h inh = SK-BR-3 proliferation inhibitors, primary screen, cell-based, human, 24 h | SK-BR-3 viability, CellTiter-Glo ATP luminescence; hits give low values | viability, % at 10 µM | 41,000 tested, 0.47% active | AID 847, 2007;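 active = viability at or below the median of all test compounds minus 3 SD, in both replicates if run twice, cut at about 45% in these data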
Her2 expr inh = inhibitors of Her2 protein expression, primary screen, SKBR-3 cells, AlphaScreen, 66K library. Receptor tyrosine-protein kinase erbB-2 (Homo sapiens), P04626. SKBR-3 HER2 protein level, 18-24 h; hits give low values. HER2 level % of control, % at 10 µM. 65,000 tested, 0.69% active;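 active = HER2 level under 5% of the carrier-only control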;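 also: lower value means stronger loss of Her2 protein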
Target sequence (P04626 whole entry, looked up): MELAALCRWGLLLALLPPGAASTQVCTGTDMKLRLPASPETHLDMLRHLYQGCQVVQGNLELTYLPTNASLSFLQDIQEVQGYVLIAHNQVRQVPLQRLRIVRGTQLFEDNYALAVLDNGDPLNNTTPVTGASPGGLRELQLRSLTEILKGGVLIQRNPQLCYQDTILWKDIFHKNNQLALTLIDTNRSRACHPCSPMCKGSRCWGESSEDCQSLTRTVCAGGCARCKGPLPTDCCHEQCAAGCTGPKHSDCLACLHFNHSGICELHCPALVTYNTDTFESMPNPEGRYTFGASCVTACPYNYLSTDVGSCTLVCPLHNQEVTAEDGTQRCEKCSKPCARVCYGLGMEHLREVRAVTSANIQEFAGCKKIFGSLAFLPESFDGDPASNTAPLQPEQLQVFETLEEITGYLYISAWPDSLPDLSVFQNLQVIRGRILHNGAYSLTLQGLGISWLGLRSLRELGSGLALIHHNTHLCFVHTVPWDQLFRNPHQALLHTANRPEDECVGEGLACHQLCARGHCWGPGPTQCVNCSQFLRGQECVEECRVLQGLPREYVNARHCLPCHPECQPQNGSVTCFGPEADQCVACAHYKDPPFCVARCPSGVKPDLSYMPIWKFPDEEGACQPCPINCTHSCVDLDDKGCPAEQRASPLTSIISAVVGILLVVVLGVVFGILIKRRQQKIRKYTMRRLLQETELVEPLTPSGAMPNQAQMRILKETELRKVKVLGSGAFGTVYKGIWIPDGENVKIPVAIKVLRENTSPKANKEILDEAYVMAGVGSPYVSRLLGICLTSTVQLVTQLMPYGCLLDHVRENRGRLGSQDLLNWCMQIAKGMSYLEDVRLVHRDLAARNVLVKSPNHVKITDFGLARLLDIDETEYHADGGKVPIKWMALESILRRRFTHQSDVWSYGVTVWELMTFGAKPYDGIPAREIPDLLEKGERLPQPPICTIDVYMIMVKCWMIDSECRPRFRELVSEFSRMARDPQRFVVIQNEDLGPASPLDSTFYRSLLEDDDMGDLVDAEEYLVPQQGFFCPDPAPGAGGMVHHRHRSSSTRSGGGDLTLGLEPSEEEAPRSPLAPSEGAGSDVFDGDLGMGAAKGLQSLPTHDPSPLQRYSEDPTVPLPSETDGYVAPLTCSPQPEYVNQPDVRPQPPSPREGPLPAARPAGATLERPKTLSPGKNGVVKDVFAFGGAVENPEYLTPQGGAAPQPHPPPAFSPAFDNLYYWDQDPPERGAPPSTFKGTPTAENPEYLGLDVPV
Of the large screens only hits and unclear results are named; the others gave an inactive call.

Nc1nnc(SCc2ccccc2F)n1-c1ccccc1	none
O=C(Nc1ccc2oc(=O)ccc2c1)c1cccnc1	none
c1ccc(-c2csc3ncn4nnnc4c23)cc1	none
CCOC(=O)C1=C(C)NC(=O)C1CC(=O)Nc1ccccc1 (stereo unspecified)	none (no result: Jurkat viability)
Cc1nn(C)c(C)c1S(=O)(=O)N(CC(=O)NCCN1CCOCC1)c1ccc(C(C)C)cc1	none (no result: SKBR3 24h inh)
COc1ccc(OCC(=O)NCc2cccnc2)cc1	Her2 expr inh -14
COC(=O)c1cc(NC(=O)c2c(Cl)nc3sccn23)cc(C(=O)OC)c1	SKBR3 24h inh 26
Cc1cc(C)n(-c2nc3ccccc3c(=O)n2OCC(=O)OCc2ccccc2)n1	Jurkat viability 56
Cn1nnnc1Sc1ncnc2scc(-c3ccc(F)cc3)c12	Her2 expr inh -11 (no result: SKBR3 24h inh)
COc1ccc(CCNC(=O)CSc2nnnn2-c2ccccc2)cc1	none
CCOc1ccc(N(CC(=O)Nc2ccc(C)c(C)c2)S(=O)(=O)c2c(C)noc2C)cc1	none (no result: SKBR3 24h inh)
CCOc1cc2[nH]c(=S)n(CCCN3CCOCC3)c(=O)c2cc1OCC	none (no result: Jurkat viability, SKBR3 24h inh)
COc1ccccc1-n1cnc(N)c1C(=O)c1ccccc1	Jurkat viability 36
O=C1C2ON(c3ccccc3)C(c3cccnc3)C2C(=O)N1c1ccc(Cl)c(Cl)c1 (stereo unspecified)	Her2 expr inh -18 (no result: Jurkat viability)
O=C(O)c1ccc(COc2c(F)c(F)c(F)c(F)c2F)o1	none (no result: Jurkat viability)
COC(=O)c1cc(=O)nc2sccn12	none (no result: Jurkat viability, SKBR3 24h inh)
COc1ccccc1-n1cnc(N)c1C(C)=O	none
CCOC(=O)CC1=C(C(=O)OCC)C(c2ccc(OC)cc2OC)C(C#N)=C(N)O1 (stereo unspecified)	Her2 expr inh -20 (no result: SKBR3 24h inh)
Cc1cc(C)n(-c2nc3ccccc3c(=O)n2OCc2ccc(F)cc2)n1	SKBR3 24h inh 40
COc1cc2c(cc1OC)CN(C(=O)CSc1nnc3scc(-c4ccccc4)n13)CC2	none (no result: SKBR3 24h inh)
CCn1c(=O)c(C(=O)Nc2nc3ccccc3[nH]2)c(O)c2ccccc21	Jurkat viability 29, Her2 expr inh 0.9 (no result: SKBR3 24h inh)
CNC(=O)c1ccsc1NC(=O)c1ccccc1	none (no result: SKBR3 24h inh)
COc1ccccc1C(=O)NCCC(=O)N1CC(=O)Nc2ccccc21	none (no result: SKBR3 24h inh)
O=C(CCCn1c(=O)c2sccc2n(Cc2ccc(F)cc2)c1=O)NCc1ccco1	none
CCOc1ccc2nc(NC(NC(=O)CC)(C(=O)OC)C(F)(F)F)sc2c1 (stereo unspecified)	none (no result: Jurkat viability)
O=C(c1cc(-c2ccc(O)cc2)on1)N1CCc2ccccc2C1	Jurkat viability 45 (no result: SKBR3 24h inh)
O=C1CC(Sc2nnc(-c3ccccc3)o2)C(=O)N1c1ccccc1 (stereo unspecified)	none
CC1=C(C)CS(=O)N(S(=O)(=O)c2ccc(Cl)cc2)C1 (stereo unspecified)	Jurkat viability 69
COc1ccc(CCNc2nnc(Sc3nnnn3-c3ccccc3)s2)cc1OC	Jurkat viability 99 (no result: SKBR3 24h inh)
O=C(O)c1nn(-c2ccc(Cl)cc2)ccc1=O	none (no result: Jurkat viability, SKBR3 24h inh)
CCOc1cc(C(=O)Nc2cnccn2)cc(OCC)c1OCC	Jurkat viability 51
Cc1cc(Cl)c(S(=O)(=O)NC2CCCCC2)cc1OCC(=O)Nc1nncs1	none
CCOc1ccccc1NC(=O)CN(c1cc(C)cc(C)c1)S(=O)(=O)c1c(C)noc1C	none (no result: SKBR3 24h inh)
N#Cc1c(NC(=O)CSc2nc(N)cc(=O)[nH]2)sc2c1CCCCCC2	Jurkat viability 56
Cc1ccc(Nc2cc(C)nn2-c2nc(C)cc(C)n2)cc1	none (no result: SKBR3 24h inh)
Cc1ccc(S(=O)(=O)Nc2cccc3ncccc23)s1	Jurkat viability 31, Her2 expr inh -5.5 (no result: SKBR3 24h inh)
O=c1[nH]cnc2scc(-c3ccc(F)cc3)c12	none
CCOC(=O)Nc1cc(=O)c2ccccc2o1	Jurkat viability 90 (no result: SKBR3 24h inh)
Cc1cc(C(=O)OCC(=O)NCc2ccco2)c(C)n1-c1ccc(F)cc1	Jurkat viability 75 (no result: SKBR3 24h inh)
CCOc1ccc(N(CC(=O)Nc2ccccc2C)S(=O)(=O)c2c(C)noc2C)cc1	Jurkat viability 91 (no result: SKBR3 24h inh)
Cc1[nH]c(=O)[nH]c(=O)c1S(=O)(=O)N1CCCC1	none (no result: Jurkat viability)
Cc1cc(C)n(-c2nc3ccccc3c(=O)n2OCC(=O)N(C)C)n1	none
COc1cc(NS(=O)(=O)c2ccc3c(c2)oc(=O)n3C)cc(OC)c1OC	Jurkat viability 40 (no result: SKBR3 24h inh)
CCOC(=O)C1=C(N)n2c(s/c(=C\c3cccs3)c2=O)=C(C(=O)OCC)C1c1cccs1 (stereo unspecified)	Jurkat viability 86
CCCCSc1nc(C)c(CC(=O)OC)c(=O)[nH]1	none
N=c1n(CCN2CCCCC2)c2ccccc2n1CC(O)c1cccc(Br)c1 (stereo unspecified)	SKBR3 24h inh 44
N#Cc1c(NC(=O)CSc2ncn[nH]2)sc2c1CCCCC2	none
O=C(Cc1c(O)c2ccccc2[nH]c1=O)OC1CCCCC1	none (no result: SKBR3 24h inh)
CCN(CC)S(=O)(=O)c1ccc(F)c(C(=O)NCCC(C)C)c1	none (no result: SKBR3 24h inh)
O=C(COC(=O)c1ccco1)NCc1ccco1	none
COc1ccc(S(=O)(=O)N2CCCC(C(=O)NCc3ccccn3)C2)cc1 (stereo unspecified)	none
CCOC(=O)CC1=C(C(=O)OCC)C(c2ccc(C)o2)C(C#N)=C(N)O1 (stereo unspecified)	none
CC1(C)CC(=O)N(c2ccccc2)C1(C)O (stereo unspecified)	none
O=C1C2ON(c3ccccc3)C(c3cccnc3)C2C(=O)N1c1ccccc1 (stereo unspecified)	none (no result: Jurkat viability)
CC1CCN(S(=O)(=O)c2ccc(Cl)cc2)CC1	none (no result: SKBR3 24h inh)
NC(=O)N1CC(O)CC1C(=O)Nc1ccc(Cl)c(Cl)c1 (stereo unspecified)	none (no result: SKBR3 24h inh)
CCOc1ccccc1NC(=O)CN(c1ccc(OC)cc1)S(=O)(=O)c1c(C)noc1C	Jurkat viability 93
CCOC(=O)N1CCC(n2c(=S)[nH]c3cc(OCC)c(OCC)cc3c2=O)CC1	Her2 expr inh 0.2 (no result: Jurkat viability, SKBR3 24h inh)
CC(C)NS(=O)(=O)c1ccc(OCC(=O)NCc2cccnc2)cc1	none
Cc1ccccc1OCc1nc2ccccc2c(=O)n1NC(=O)c1ccco1	none (no result: Jurkat viability)
NC(=O)c1cnn2c(C(F)(F)F)cc(-c3ccc(F)cc3)nc12	none
O=C(c1cc(-c2ccccc2O)on1)N1CCc2ccccc2C1	none (no result: SKBR3 24h inh)
Cn1nnnc1Sc1ncnc2scc(-c3ccccc3)c12	Her2 expr inh 0.6 (no result: SKBR3 24h inh)
COc1ccc(CSc2nnnn2Cc2ccccc2)cc1OC	Her2 expr inh -0.9
CCOc1ccccc1NS(=O)(=O)c1ccc(Br)s1	none
Cc1ccc(Nc2cc(C)nn2-c2nc(C)cc(=O)[nH]2)cc1	Jurkat viability 94
COc1cc(C)c(S(=O)(=O)N2CCCC2)cc1C	none
N=c1n(CCN2CCCC2)c2ccccc2n1CC(O)c1ccco1 (stereo unspecified)	none
COc1ccc(NS(=O)(=O)c2ccc3c(c2)oc(=O)n3C)c(OC)c1	none (no result: SKBR3 24h inh)
Cc1ccccc1N1C(=O)CC(Sc2nnc(-c3ccccc3)o2)C1=O (stereo unspecified)	SKBR3 24h inh 4.5, Her2 expr inh -19 (no result: Jurkat viability)
CCn1c(=O)c(C(=O)Nn2c(C)nc3ccccc3c2=O)c(O)c2ccccc21	none
Cc1cc(=O)oc2ccc(OCC(=O)N(Cc3ccc(F)cc3)Cc3ccco3)cc12	none
CCOc1cc(C(=O)Nc2cc(C)ccn2)cc(OCC)c1OCC	none
Nc1nc(-c2cccs2)c(NC(=O)c2ccccc2)s1	Her2 expr inh -11 (no result: SKBR3 24h inh)
COc1ccc(C)cc1NC(=O)CSc1nnnn1Cc1ccccc1	none
COn1c(-n2nc(C)cc2C)nc2ccccc2c1=O	none
C=CCNC(=O)c1cc(=O)c2ccccc2o1	none
